# The sample as a whole holds a higher share of the strongest signals than the screen did.
# Tests used:
# Experiment in all cases: glycan array binding signal (z-score within array); higher = stronger binding
# Settings in all cases: glycan notation: IUPAC condensed, linker removed
# [1] = biological target: Gal(b1-4)GlcNAc(b1-6)[Gal(b1-4)GlcNAc(b1-3)]GalNAc
# Outline: (§1)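 Glycan array binding is given as a within-array Z-score, which can be read as non-binding when negative. The arrays, 3228 of them, came from the Consortium for Functional Glycomics database and were retained only where the protein sequence was available. Z-scores were averaged across arrays of the same protein sequence at different concentrations or buffers and across linkers.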
# [2] = biological target: Gal3S(b1-4)[Fuc(a1-3)]GlcNAc6S
# Outline: as §1
# [3] = biological target: GalNAc3S(b1-4)GlcNAc3S
# Outline: as §1
# [4] = biological target: GalNAc4S6S(b1-4)GlcNAc
# Outline: as §1
# [5] = biological target: Glc(a1-4)Glc
# Outline: as §1
# [6] = biological target: GlcA(b1-3)Gal
# Outline: as §1
# [7] = biological target: GlcNAc(a1-4)Gal(b1-4)GlcNAc(b1-3)Gal(b1-4)Glc
# Outline: as §1
# [8] = biological target: GlcNAc(b1-2)[GlcNAc(b1-4)]Man(a1-3)[GlcNAc(b1-4)][GlcNAc(b1-2)[GlcNAc(b1-6)]Man(a1-6)]Man(b1-4)GlcNAc(b1-4)[Fuc(a1-6)]GlcNAc
# Outline: as §1
# [9] = biological target: GlcNAc(b1-2)[GlcNAc(b1-6)]Man(a1-6)[GlcNAc(b1-2)Man(a1-3)]Man(b1-4)GlcNAc(b1-4)[Fuc(a1-6)]GlcNAc
# Outline: as §1
# [10] = biological target: GlcNAc(b1-3)Gal(b1-4)GlcNAc(b1-3)Gal(b1-4)GlcNAc(b1-3)Gal(b1-4)GlcNAc(b1-3)Gal(b1-4)GlcNAc(b1-2)Man(a1-3)[GlcNAc(b1-3)Gal(b1-4)GlcNAc(b1-3)Gal(b1-4)GlcNAc(b1-3)Gal(b1-4)GlcNAc(b1-3)Gal(b1-4)GlcNAc(b1-2)Man(a1-6)]Man(b1-4)GlcNAc(b1-4)GlcNAc
# Outline: as §1
# [11] = biological target: GlcNAc(b1-6)Gal(b1-4)GlcNAc
# Outline: as §1
# [12] = biological target: Kdn(a2-3)Gal(b1-3)GalNAc
# Outline: as §1
# [13] = biological target: MurNAc(b1-4)GlcNAc
# Outline: as §1
# [14] = biological target: Neu5Ac(a2-3)Gal(b1-3)[GlcNAc(b1-6)]GalNAc
# Outline: as §1
# [15] = biological target: Neu5Ac(a2-3)Gal(b1-4)GlcNAc(b1-2)[Neu5Ac(a2-3)Gal(b1-4)GlcNAc(b1-4)]Man(a1-3)[GlcNAc(b1-4)][Neu5Ac(a2-3)Gal(b1-4)GlcNAc(b1-2)[Neu5Ac(a2-3)Gal(b1-4)GlcNAc(b1-6)]Man(a1-6)]Man(b1-4)GlcNAc(b1-4)GlcNAc
# Outline: as §1
# [16] = biological target: Neu5Ac(a2-3)Gal(b1-4)GlcNAc(b1-2)[Neu5Ac(a2-3)Gal(b1-4)GlcNAc(b1-6)]Man(a1-6)[Neu5Ac(a2-3)Gal(b1-4)GlcNAc(b1-2)Man(a1-3)][GlcNAc(b1-4)]Man(b1-4)GlcNAc(b1-4)GlcNAc
# Outline: as §1
# [17] = biological target: Neu5Ac(a2-6)Gal(b1-4)GlcNAc(b1-2)Man
# Outline: as §1
# [18] = biological target: Neu5Ac(a2-6)Gal(b1-4)GlcNAc(b1-2)Man(a1-3)[GlcNAc(b1-4)][Neu5Ac(a2-6)Gal(b1-4)GlcNAc(b1-2)Man(a1-6)]Man(b1-4)GlcNAc(b1-4)GlcNAc
# Outline: as §1
# [19] = biological target: Neu5Ac(a2-6)Gal(b1-4)GlcNAc(b1-2)Man(a1-3)[Man(a1-6)]Man(b1-4)GlcNAc(b1-4)GlcNAc
# Outline: as §1
# [20] = biological target: Neu5Ac(a2-6)Gal(b1-4)GlcNAc(b1-2)Man(a1-3)[Neu5Ac(a2-6)Gal(b1-4)GlcNAc(b1-2)Man(a1-6)]Man(b1-4)GlcNAc(b1-4)GlcNAc
# Outline: as §1
# [21] = biological target: Neu5Ac(a2-6)Gal(b1-4)GlcNAc(b1-2)Man(a1-6)Man(b1-4)GlcNAc(b1-4)GlcNAc
# Outline: as §1
# [22] = biological target: Neu5Ac(a2-6)Gal(b1-4)GlcNAc(b1-2)Man(a1-6)[Man(a1-3)]Man(b1-4)GlcNAc(b1-4)GlcNAc
# Outline: as §1
# [23] = biological target: Neu5Ac(a2-6)Gal(b1-4)GlcNAc(b1-3)Gal(b1-4)GlcNAc(b1-3)[Neu5Ac(a2-6)Gal(b1-4)GlcNAc(b1-3)Gal(b1-4)GlcNAc(b1-6)]GalNAc
# Outline: as §1
# [24] = biological target: Neu5Ac(a2-8)Neu5Ac(a2-3)Gal(b1-3)GalNAc(b1-4)[Neu5Ac(a2-3)]Gal(b1-4)Glc
# Outline: as §1
binder,measurement,setting,value
his-Lectin-24A (Drosophila melanogaster) (protein) MFRLSVLVLNLLLVSHEFSAGTAKIEIQPLPALCNGYCFPTLKPVMEYVAIHQDKWNTCTEILANEARKDQIQLNIQLDALKADVSNIKASQLSKDEKLDRMEREQFAMHESLETINRYLTVKLDRTKLQLEAIKNTMDYMKAQMDGYFSAINGVQCLQPGFEKIGDRYFYIEEDVELNWLDAQAKCRRMGGHLASIKTKQEFDAIVEKLDDSKSYFLGVNENTKTGDFVSAASGKSCLYHEWGPGEPHHNNDQERCVSILRKLMHVGNCTYEKRFICQYGI,glycan array binding signal (z-score),[1],0.403
same,glycan array binding signal (z-score),[2],0.382
same,glycan array binding signal (z-score),[3],3.3
same,glycan array binding signal (z-score),[4],6.71
same,glycan array binding signal (z-score),[5],-0.592
same,glycan array binding signal (z-score),[6],0.317
same,glycan array binding signal (z-score),[7],2.7
same,glycan array binding signal (z-score),[8],2.05
same,glycan array binding signal (z-score),[9],1.69
same,glycan array binding signal (z-score),[10],0.615
same,glycan array binding signal (z-score),[11],0.608
same,glycan array binding signal (z-score),[12],0.552
same,glycan array binding signal (z-score),[13],-0.281
same,glycan array binding signal (z-score),[14],-0.036
same,glycan array binding signal (z-score),[15],2.26
same,glycan array binding signal (z-score),[16],-0.362
same,glycan array binding signal (z-score),[17],-0.44
same,glycan array binding signal (z-score),[18],-1.2
same,glycan array binding signal (z-score),[19],-0.737
same,glycan array binding signal (z-score),[20],0.078
same,glycan array binding signal (z-score),[21],1.27
same,glycan array binding signal (z-score),[22],1.07
same,glycan array binding signal (z-score),[23],0.118
same,glycan array binding signal (z-score),[24],2.87
